# TbPYK inhibitor – blocks Trypanosoma brucei pyruvate kinase; actives 0.12% (n = 410,000); Q57TT1; Potency, µM (highest dose often 76.8 µM), without a hit: top-dose activity, negative = inhibition, usual class: inhibitors; TbPYK enzyme, Kinase-Glo Plus ATP luminescence, 45 min; note: potency is the fitted concentration of half-maximal effect; % is set by controls: 0 for no effect and ±100 for the full control effect; nearly all actives have a fitted effect of over 50% in size
#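 Quantitative HTS: titrated library compounds versus trypanosomal pyruvate kinase in TEA buffer (pH 7.2) containing KCl, MgCl2, BSA and Tween-20. Reactions were initiated with ADP, 130 uM final. Kinase-Glo Plus luminescence was read after 45 min at RT.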
# Cycloheximide cs – affects cycloheximide protein synthesis inhibition readout, counter-screen. max response, %. cell reporter, cycloheximide protein synthesis inhibition counterscreen. actives 12% (n = 300,000); in the data active = max response mostly above about 13%, no sharp cut-off; inactive = mostly below about 14%; note: read at 38.3 µM for the half of the compounds with a filed dose; 0% is about no effect
# LmPK inhibitor – LmPK (Leishmania mexicana) enzyme inhibition; Q27686; purified LmPK, Kinase-Glo ATP luminescence, 1 h; Potency, µM (titrated, usually from 57.5 µM), without a hit: at the highest dose activity change, negative = inhibition, most hits filed as inhibitors; actives 0.37% (n = 290,000); note: potency is the fitted concentration of half-maximal effect; % is set by controls: 0 for no effect and ±100 for the full control effect
#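 0.1 nM LmPK, 0.5 mM PEP, 0.1 mM ADP; 50 mM imidazole pH 7.2, 7 mM MgCl2, 50 mM KCl; 1 h RT. Kinase-Glo luminescence readout, normalized to no-enzyme (full inhibition) and uninhibited wells.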
# Shiga toxin inh – inhibitors of Shiga toxin in Vero cells | Vero cells, Shiga toxin protein synthesis inhibition reporter | inhibition, % at 38.7 µM | AID 2315 | actives 9.2% (n = 290,000); in the data active = inhibition mostly above about 28%, no sharp cut-off; inactive = mostly below about 43%; note: 0% is about no effect
# Giardia FBPA inh-1 – inhibitors of Giardia lamblia fructose-1,6-bisphosphate aldolase | purified Giardia FBPA | Potency, µM (top dose mostly 59.6 µM), for inactives: at the top dose activity, negative = inhibition, actives largely listed as inhibitors | actives 0.71% (n = 290,000) | AID 2451; note: potency is the fitted concentration of half-maximal effect; % is set by controls: 0 for no effect and ±100 for the full control effect; nearly all actives have a fitted effect of over 55% in size
# Target sequence (A8B2U2 whole entry, looked up): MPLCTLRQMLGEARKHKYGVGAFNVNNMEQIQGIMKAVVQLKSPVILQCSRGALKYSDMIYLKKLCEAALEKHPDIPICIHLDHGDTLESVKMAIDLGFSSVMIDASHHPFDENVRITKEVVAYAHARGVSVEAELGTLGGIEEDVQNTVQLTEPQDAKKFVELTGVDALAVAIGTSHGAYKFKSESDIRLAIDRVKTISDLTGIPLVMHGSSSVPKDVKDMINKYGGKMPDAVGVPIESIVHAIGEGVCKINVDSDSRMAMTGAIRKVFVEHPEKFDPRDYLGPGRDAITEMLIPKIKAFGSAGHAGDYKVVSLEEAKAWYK
#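 Giardia FBPA (40 nM reagent) was preincubated 10 min at RT with compound (up to 57.5 uM final), then substrate plus GAPDH/TPI/NAD/arsenate coupling system with diaphorase/resazurin was added; resorufin fluorescence (525/598 nm) was read after 20 min.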
# RE007 growth inh – less growth of the S. pombe RE007 Vpr strain; S. pombe RE007 Vpr strain, BacTiter-Glo ATP luminescence, 24 h; Potency, µM (highest dose often 92.2 µM), without a hit: at the highest dose activity change, negative = less growth, hits mostly inhibitors; actives 0.21% (n = 360,000); AID 651644; active = well fitted falling curve with a large enough effect; inconclusive = small, poorly fitted or top-dose-only effect; inactive = no such curve, though single readings can be large or run the other way; note: potency is the fitted concentration of half-maximal effect; % is set by controls: 0 for no effect and ±100 for the full control effect; nearly all actives have a fitted effect of over 50% in size
#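 Fission yeast RE007 carrying one integrated HIV-1 vpr copy, seeded at OD 0.01 in PMG+AL medium with 23 nL pinned compound. Grown 24 h at 30 degrees; viability read by BacTiter-Glo luminescence after 5 min.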
# Giardia growth – inhibitors of Giardia lamblia growth; shares compounds with Giardia FBPA inh-1; Giardia lamblia trophozoite growth inhibition; Potency, µM (doses to about 57.5 µM), without a hit: top-dose activity change, negative = inhibition, most hits filed as inhibitors; actives 5% (n = 1,500);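 note: potency is the fitted concentration of half-maximal effect; trophozoites exposed to compound for 48 h at 37 °C; % is set by controls: 0 for no effect and ±100 for the full control effect; nearly all actives have a fitted effect of over 70% in size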
# Mammalian tox – counter-screen for Giardia aldolase inhibitors: mammalian cell toxicity. Potency, µM (highest dose often 57.5 µM), inactives show at the highest dose viability change, negative = toxicity, hits mostly inhibitors. AID 2786. shares compounds with Giardia FBPA inh-1. mammalian cell viability counter-screen, qHTS. actives 4% (n = 1,500);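 note: Chinese hamster ovary cells used as mammalian cytotoxicity surrogate; viability measured as cellular ATP by luminescence; potency is the fitted concentration of half-maximal effect; compound exposure lasted 48 h before reading; % is set by controls: 0 for no effect and ±100 for the full control effect; nearly all actives have a fitted effect of over 60% in size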
# Giardia FBPA inh-2 – confirmation of Giardia fructose-bisphosphate aldolase inhibitors; purified Giardia aldolase enzyme activity, qHTS; Potency, µM (series often up to 57.5 µM), for the others: at the highest dose activity change, negative = inhibition, most hits filed as inhibitors; shares compounds with Giardia FBPA inh-1; actives 5% (n = 1,500); note: potency is the fitted concentration of half-maximal effect; % is set by controls: 0 for no effect and ±100 for the full control effect; nearly all actives have a fitted effect of over 45% in size
# Rabbit aldolase – rabbit FBP aldolase inhibition by Giardia aldolase hits; AID 2794; Potency, µM (highest dose often 57.5 µM), for inactives: top-dose activity, negative = inhibition, actives largely listed as inhibitors; actives 4% (n = 1,500); shares compounds with Giardia FBPA inh-1; Rabbit muscle FBPA enzyme inhibition, selectivity counter-screen; note: potency is the fitted concentration of half-maximal effect; % is set by controls: 0 for no effect and ±100 for the full control effect; nearly all actives have a fitted effect of over 60% in size
# Target sequence (P00883 whole entry, looked up): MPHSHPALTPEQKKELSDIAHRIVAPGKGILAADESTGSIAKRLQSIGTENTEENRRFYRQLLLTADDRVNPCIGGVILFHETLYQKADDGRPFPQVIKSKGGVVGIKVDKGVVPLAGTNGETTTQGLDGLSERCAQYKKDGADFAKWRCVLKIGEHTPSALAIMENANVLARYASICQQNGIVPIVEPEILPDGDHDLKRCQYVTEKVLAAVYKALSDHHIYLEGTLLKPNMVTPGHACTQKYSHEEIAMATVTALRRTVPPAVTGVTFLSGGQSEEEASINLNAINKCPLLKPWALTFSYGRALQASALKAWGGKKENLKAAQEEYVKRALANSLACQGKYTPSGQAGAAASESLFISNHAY
# GAPDH counter – counter-screen for Giardia aldolase inhibitors: GAPDH coupling enzyme; shares compounds with Giardia FBPA inh-1; GAPDH coupling enzyme counterscreen, biochemical, qHTS; Potency, µM (series often up to 57.5 µM), for the others: top-dose activity change, negative = inhibition, most hits filed as inhibitors; actives 6% (n = 1,500); AID 2795; note: potency is the fitted concentration of half-maximal effect; % is set by controls: 0 for no effect and ±100 for the full control effect; nearly all actives have a fitted effect of over 55% in size
# The depositor's hits bear a star; ? = inconclusive; nt = no result given; [ ] = dose if it differs, or a comment. The full list was thinned out, with hits kept by preference. Unless noted, calls come from the whole dose curve; as a rule, active = well fitted curve in the direction sought with a large enough effect; inconclusive = small, poorly fitted or top-dose-only effect, or another doubt; inactive = no such curve, though single readings can be large; an effect the other way counts as inactive or inconclusive.
SMILES,TbPYK inhibitor,Cycloheximide cs,LmPK inhibitor,Shiga toxin inh,Giardia FBPA inh-1,RE007 growth inh,Giardia growth,Mammalian tox,Giardia FBPA inh-2,Rabbit aldolase,GAPDH counter
CNC(=O)c1c(C)[nH]c(=S)c(C#N)c1-c1ccco1,7.9µM*,0,29%,8,13µM*,20%,3%[10.4 µM],15%,6%,1%,13%
CCOc1ccccc1CN1CCC(N2CCOCC2)CC1,-7%,-5,-5%,-13,8.9µM*,-13%,21%[38.3 µM],-13%,?,13%,-8%
Nc1ccc2nc(CCCCc3nc4ccccc4[nH]3)[nH]c2c1,6%,-3,-1%,-5,13µM*,1%,41%,-8%,-23%,-9%,-6%
CCOc1ccc(/C=N/Nc2nc(=O)[nH]nc2C)cc1OC,-5%,32*,-23%,34*,20µM*,-27%,?,6%,4%,-1%,1%
COc1cc(N=c2ssnc2Cl)cc(OC)c1,28µM*,-1,-22%,14,16µM*,?,-3%[10.4 µM],-9%,-3%,-11%,16%
CC(C)(C)c1cc(C(=O)N/N=C/c2ccccn2)n[nH]1,8%,21*,0%,53*,16µM*,4%,?,6%,8%,5%,-10%
O=C(Nc1nnc(C2=COCCO2)o1)c1ccc(S(=O)(=O)N2CCCC2)cc1,2%,-1,1%[11.5 µM],2,3.5µM*,6%,25%[38.3 µM],-4%,-6%,-3%,2%
CCN1CCN(CC(=O)N/N=C/c2cc(Br)cs2)CC1,20%,3,0%,17,18µM*,7%,15%,22%,2%,5%,10%
COc1ccc(NC(=O)c2ccco2)cc1NC(=O)c1cc(Br)ccc1Cl,0%,nt,nt,nt,nt,nt,nt,nt,nt,nt,nt
CCOC(=O)C1(Cc2ccccc2Cl)CCN(S(C)(=O)=O)CC1,0%,-1,0%,-9,-17%,-9%,nt,nt,nt,nt,nt
Cc1ccc(C(=O)NC(=S)NNC(=O)c2ccccc2)cc1,-17%,9,1%,7,17%,-26%,nt,nt,nt,nt,nt
C=CCN=c1scc(C)n1/N=C/c1ccc(O)c(O)c1,?,37*,0%,65*,22µM*,-13%,8%,-19%,-25%,-29%,-18%
Cc1cccc(N(CC(=O)N/N=C/c2cc([N+](=O)[O-])ccc2Cl)S(C)(=O)=O)c1C,-4%,-2,1%,-4,18µM*,-5%,-3%[38.3 µM],1%,-16%,-17%,?
CC(=O)NC(c1ccccc1)c1cc([N+](=O)[O-])c2cccnc2c1O (stereo not given),-18%,-2,-1%,16,20µM*,10%,18µM*,?,3.2µM*,?,13µM*
CC(C)(C)Nc1oc(-c2ccccc2)nc1-c1ccc(C(F)(F)F)cc1,nt,nt,nt,nt,1%,nt,nt,nt,nt,nt,nt
Cc1ccccc1OCC(O)CN1CCN(CC(O)COc2ccccc2C)C(C)C1 (stereo not given),39%,-3,-3%,-2,14µM*,-4%,-25%,-9%,4%,6%,5%
CCN(CC)CCOC(=O)c1ccc2c(c1)OCCO2,-3%,16,5%,29,-2%,5%,nt,nt,nt,nt,nt
COc1ccc(CS(=O)(=O)CC(C)(O)c2ccccc2)cc1 (stereo not given),-3%,-6,9%,-10,-6%,5%,nt,nt,nt,nt,nt
O=C(CCN1CCc2ccccc2C1)Nc1ccccc1,-11%,10,2%,17,16µM*,16%,26%,13%,-1%,-3%,7%
CC(C)Cn1cc(NC(=O)N2CCN(c3ccccc3F)CC2)c2ccccc2c1=O,0%,nt,nt,nt,nt,nt,nt,nt,nt,nt,nt
CC(=O)NC(CCS(C)(=O)=O)C(=O)Nc1ccc2c(c1)OCO2 (stereo not given),1%,-2,0%,4,-21%,7%,nt,nt,nt,nt,nt
O=C(NCCc1ccccc1)c1ccc2c(c1)OCCO2,-10%,-3,-22%,-37,nt,14%,nt,nt,nt,nt,nt
O=C(N/N=C/c1cccc(O)c1)C(=O)N1CCCCCC1,0%,8,1%,4,4%,13%,nt,nt,nt,nt,nt
COc1ccc2ccccc2c1C=NN1CCCCC1,1%,nt,nt,nt,nt,-23%,nt,nt,nt,nt,nt
C/C(CCC1CC(C)OC1=O)=N\NC(N)=S (stereo not given),0%,3,4%,10,15%,8%,nt,nt,nt,nt,nt
SMILES,TbPYK inhibitor,Cycloheximide cs,LmPK inhibitor,Shiga toxin inh,Giardia FBPA inh-1,RE007 growth inh,Giardia growth,Mammalian tox,Giardia FBPA inh-2,Rabbit aldolase,GAPDH counter
CCN(c1ccccc1)S(=O)(=O)c1ccc(C(=O)Nc2nnc(C3CC3)o2)cc1,3%,-3,4%,-15,8.9µM*,1%,45µM*,-19%,-1%,12%,5%
CCCCS(=O)(=O)c1nc(-c2ccc(Br)cc2)cc(-c2ccccc2)c1C#N,0%,nt,nt,nt,nt,nt,nt,nt,nt,nt,nt
CN1CCN(C(=O)c2ccc3c(c2)N(Cc2ccc(Cl)cc2)C(=O)c2ccccc2S3(=O)=O)CC1,-6%,nt,nt,nt,nt,nt,nt,nt,nt,nt,nt
O=C(c1cc2ccccc2oc1=O)N1CCN(C(=O)C2CCCO2)CC1 (stereo not given),3%,1,6%,12,0%,8%,nt,nt,nt,nt,nt
CCn1nc(C)c(/C=N/NC(=O)c2nc3nc(C)cc(C)n3n2)c1C,1%,0,-1%,15,-1%,-2%,nt,nt,nt,nt,nt
CC1Cc2cc(C(=O)O)ccc2O1 (stereo not given),-3%,3,0%,-3,4%,-2%,nt,nt,nt,nt,nt
CCC1CCCCN1S(=O)(=O)c1ccc(C(=O)Nc2nnc(C3CC3)o2)cc1 (stereo not given),4%,-4,7%,-14,25µM*,7%,11%[10.4 µM],-16%,6%,13%,7%
CCN(CC)c1ccc(N=Cc2c(C)[nH]c3ccccc23)cc1,-6%,-1,2%,-2,?,-12%,5%[38.3 µM],-22%,?,?,?
COc1c(Cl)cc(Cl)cc1C(=O)Nc1ccc(C(=O)O)cc1,?,2,-2%,2,24%,-18%,nt,nt,nt,nt,nt
Cc1[nH]n(-c2ccccc2)c(=O)c1N=Nc1cccc([N+](=O)[O-])c1,3%,1,5%,-6,8.9µM*,11%,-37%[38.3 µM],5%,5%,9%,-3%

# Screens (PubChem BioAssay)
